Compound activity (PubChem BioAssay)
KLK7 zymogen act = proKLK7 zymogen activators, primary screen, biochemical, fluorescence intensity. Kallikrein-7 (Homo sapiens), P49862. purified proKLK7, EDANS-DABCYL substrate fluorescence; 100% is mature enzyme control, 0% vehicle. activation, % at 7 µM. 370,000 tested, 0.9% active. AID 652039, 2013;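 active = activation above the mean of all tested compounds plus 3 SD, computed per campaign excluding outliers beyond control limits, cut at about 13% in these data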
Target sequence (P49862 whole entry, looked up): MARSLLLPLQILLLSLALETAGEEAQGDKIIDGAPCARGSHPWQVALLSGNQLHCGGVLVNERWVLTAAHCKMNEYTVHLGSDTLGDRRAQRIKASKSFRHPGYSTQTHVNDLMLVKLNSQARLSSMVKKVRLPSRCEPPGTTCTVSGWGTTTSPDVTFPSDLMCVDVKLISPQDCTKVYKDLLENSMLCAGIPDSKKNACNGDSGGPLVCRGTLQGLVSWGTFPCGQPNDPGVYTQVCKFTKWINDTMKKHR
PLC-beta3 inh = human PLC-beta3 inhibitors, primary screen, biochemical, fluorescence. 370,000 tested, 0.18% active. Purified PLC-beta3, fluorogenic substrate. AID 720704, 2013. inhibition, % at 12.2 µM. 1-phosphatidylinositol 4,5-bisphosphate phosphodiesterase beta-3 (Homo sapiens), Q01970; in the data active = inhibition above about 11%;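 also: 0% = median of compound wells on plate and 100% = full blocker control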
PLCg1 inh = PLC-gamma1 enzyme inhibitors, primary screen, biochemical, fluorescence, purified enzyme; fluorogenic substrate; 1-phosphatidylinositol 4,5-bisphosphate phosphodiesterase gamma-1 (Homo sapiens), P19174; inhibition, % at 12.2 µM; 370,000 tested, 0.84% active; AID 720700, 2013; in the data active = inhibition above about 9.5%
ADAM10 inh = human ADAM10 inhibitors, primary screen, biochemical, QFRET, HTS; inhibition, % at 7 µM; 370,000 tested, 0.62% active; recombinant ADAM10, EDANS/DABCYL FRET peptide cleavage, 3 h; Disintegrin and metalloproteinase domain-containing protein 10 (Homo sapiens), O14672;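 active = inhibition above a per-campaign cutoff equal to the mean of compounds falling between control-based bounds plus 3 SD, cut at about 20% in these data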;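 also: 0% = DMSO wells while the 100% control is not disclosed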
ADAM17 inh = ADAM17 inhibitors, primary screen, biochemical, QFRET | recombinant ADAM17, EDANS/DABCYL FRET peptide cleavage | inhibition, % at 6.95 µM | 370,000 tested, 0.83% active | AID 720648, 2013;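 active = inhibition above the mean of compounds lying between control limits plus 3 SD, set per campaign, cut at about 8.5% in these data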;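 also: 0% = DMSO-only wells as the low control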
proKLK7 act conf = proKLK7 zymogen activators, confirmation, biochemical, fluorescence intensity, triplicate | shares compounds with KLK7 zymogen act | purified proKLK7, EDANS-DABCYL substrate fluorescence; scaled: vehicle 0, mature enzyme 100 | activation, % at 7 µM | 3,200 tested, 68% active;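 active = activation, as change over the incubation, above the mean of all tested compounds plus 3 SD, cut at about 13% in these data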
EDANS-DABCYL int = EDANS-DABCYL substrate optical interference, artefact control for kallikrein-7 zymogen activator project, biochemical, fluorescence intensity, high throughput; shares compounds with KLK7 zymogen act; no enzyme, 4 h; solvent 0%, active enzyme control 100%; activation, % at 7 µM; 3,200 tested, 80% active; AID 686952, 2013;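 active = activation above the all-compound mean plus 3 SD, ignoring values outside control-based bounds, cut at about 4.8% in these data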;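 also: value is the 4 h activation minus the activation read at time zero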
* = called active by the depositor; i = inactive; nt = no result shown. Sampled rows, rich in hits. Any-hit rate of the full collection: about 2.9%.

SMILES	KLK7 zymogen act	PLC-beta3 inh	PLCg1 inh	ADAM10 inh	ADAM17 inh	proKLK7 act conf	EDANS-DABCYL int
Cc1nc(C(=O)NCCO)cc2c1[nH]c1ccccc12	8	-36	-23	-114	-40	nt	nt
COc1ccc2[nH]c(C)c(C(=O)CN3CCc4cc(OC)c(OC)cc4C3)c2c1	17*	-118	-100	-53	-19	9	8.4*
COC(=O)c1ccccc1-c1c2ccc(=N)cc-2oc2cc(N)ccc12	101*	i	i	-8	-1	65*	86*
COc1ccc(NC(=O)NCCc2c[nH]c3ccccc23)c(OC)c1	0	-3	4	8	0	nt	nt
CCOc1ccc(Cl)cc1-c1cc(C(=O)Nc2ccc(OC)nc2)[nH]n1	0	2	0	2	0	nt	nt
O=C(COC(=O)c1ccccc1O)NNC(=O)c1ccc(Br)cc1	4	-9	-4	-1	-9	nt	nt
CC(=O)Oc1cccc(-c2nc3ccccc3c(=O)o2)c1	0	-3	2	-1	-1	nt	nt
COc1ccc(CN[C@@H]2CC[C@@]34CCCN3C(=O)CCC[C@H]4C2)cc1	nt	4	5	3	1	nt	nt
CCNC(=O)C(Cc1ccccc1)NC(=O)OCc1ccccc1 (stereo not drawn)	0	-2	1	-3	-6	nt	nt
COc1cc([N+](=O)[O-])ccc1NC(=O)CN1CCc2cc(OC)c(OC)cc2C1	25*	-263	-194	-139	-52	2	2
O=C(C[n+]1ccc(C(=O)c2ccccc2)cc1)Nc1cccc([N+](=O)[O-])c1	-1	3	-1	-4	-4	nt	nt
Cc1ccc(-c2cc(C(=O)NCc3ccco3)c3ccccc3n2)o1	18*	i	i	i	-183	-11	-2
COc1ccc(-c2cc(C(F)(F)F)nc(SCC(=O)N(C)Cc3cn(C)nc3C)n2)cc1OC	32*	i	i	-345	-113	3	1
COc1ccc2oc(=O)c(-c3nnc(NCc4ccco4)s3)cc2c1	35*	i	i	-306	-98	-78	-81
CN(C(=O)c1cccnc1)c1nnc(-c2cnccn2)s1	42*	-33	-28	-9	-7	33*	34*
Cc1cc(NC(=O)c2ccccc2F)n(-c2nc3ccccc3[nH]2)n1	0	-2	-3	-1	-3	nt	nt
O=C1c2ccccc2NC(c2cccc(O)c2)N1Cc1ccco1 (stereo not drawn)	27*	-414	-304	i	-364	29*	29*
COC(=O)Cn1ccnc1[N+](=O)[O-]	1	6	6	-1	-2	nt	nt
N#Cc1ccc(OC[C@@H](O)CN2CCC(C(O)(c3ccccc3)c3ccccc3)CC2)cc1F	0	-1	2	0	-2	nt	nt
Cc1oc2c(CN3CCC(C)CC3)c(O)ccc2c(=O)c1-c1ccccc1	37*	i	i	i	i	40*	45*
CCCn1c(-c2ccc[nH]c2=O)nc2cc(C)c(C)cc21	18*	i	i	i	-436	38*	41*
Cc1cc(C)c2c(N)c(C(=O)NN3CC(=O)N(c4cccc(Cl)c4)CC3=O)sc2n1	13*	-291	-225	-141	-48	5	-3
CC(C)N1CCCCC(NC(=O)COCc2ccccc2)C1=O (stereo not drawn)	-1	-3	-1	-6	-8	nt	nt
COC(=O)[C@]12CCCCC=C1N(Cc1ccc(OC)cc1)C(=O)[C@@H]2CC(=O)NCc1ccc(C)o1	-1	2	2	3	-2	nt	nt
Cc1ccc(S(=O)(=O)NC(C(=O)Oc2cc3oc(=O)cc(C)c3cc2Cl)C(C)C)cc1 (stereo not drawn)	104*	i	i	i	i	173*	102*
